Measured values as given in publication PMC7862700, “An all-to-all approach to the identification of sequence-specific readers for epigenetic DNA modifications on cytosine”.

Tests used:
Assay in all cases: DAPPL (digital affinity profiling via proximity ligation, sequencing); 10 mM Tris-HCl pH 7.5, 50 mM NaCl, 1 mM DTT, 4% glycerol, room temperature, 30 min; GST-TFs on glutathione beads, 16-mer random dsDNA library, 0.1% formaldehyde crosslink after washing; high values mean tight binding
Details in all cases: protein: recombinant; tags: N-terminal GST; dsDNA, one strand shown
FLI1 = target: T1, FLI1 (Homo sapiens, UniProt Q01543 1-452)
T1 sequence: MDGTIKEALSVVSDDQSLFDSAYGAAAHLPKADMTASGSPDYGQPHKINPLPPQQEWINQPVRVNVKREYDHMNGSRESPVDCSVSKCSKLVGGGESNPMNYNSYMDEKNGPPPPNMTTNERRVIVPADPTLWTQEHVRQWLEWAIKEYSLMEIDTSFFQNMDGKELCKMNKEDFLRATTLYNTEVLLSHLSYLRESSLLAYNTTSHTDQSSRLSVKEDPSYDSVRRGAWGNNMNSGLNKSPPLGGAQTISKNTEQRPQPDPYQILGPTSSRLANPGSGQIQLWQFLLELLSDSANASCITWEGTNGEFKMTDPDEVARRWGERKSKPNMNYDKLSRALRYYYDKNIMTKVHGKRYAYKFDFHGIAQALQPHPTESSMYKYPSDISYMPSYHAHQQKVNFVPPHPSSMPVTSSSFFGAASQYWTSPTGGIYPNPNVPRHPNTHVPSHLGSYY
Method in brief: (§1)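 Binding signal is each hexamer's read frequency for a factor divided by its frequency in the tag-only sample. The factors were GST-fused human transcription factors from yeast, captured on glutathione beads, DNA-barcoded and pooled with that sample. Pools were incubated with 200 nmole of a random double-stranded 16-mer DNA library in Tris/NaCl/DTT/glycerol buffer at room temperature for 30 min, then washed, crosslinked with 0.1% formaldehyde, proximity-ligated with BsaI/T4 ligase (1 h, 37 °C), PCR-amplified and sequenced on an Illumina NextSeq500.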

ELK1 = target: T2, ELK1 (Homo sapiens, UniProt P19419 1-428)
T2 sequence: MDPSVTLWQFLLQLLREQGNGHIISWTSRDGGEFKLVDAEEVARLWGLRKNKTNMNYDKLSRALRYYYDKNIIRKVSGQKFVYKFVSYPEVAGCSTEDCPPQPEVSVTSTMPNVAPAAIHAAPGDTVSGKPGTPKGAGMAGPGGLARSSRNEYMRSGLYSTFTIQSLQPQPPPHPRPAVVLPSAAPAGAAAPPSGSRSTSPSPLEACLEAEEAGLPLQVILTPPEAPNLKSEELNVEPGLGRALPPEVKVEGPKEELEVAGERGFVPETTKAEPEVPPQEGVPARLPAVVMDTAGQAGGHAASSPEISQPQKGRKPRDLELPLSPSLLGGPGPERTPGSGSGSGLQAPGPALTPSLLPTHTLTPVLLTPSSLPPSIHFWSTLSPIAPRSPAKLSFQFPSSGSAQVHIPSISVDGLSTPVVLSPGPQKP
Method in brief: as §1

GABPA = target: T3, GABPA (Homo sapiens, UniProt Q06546 1-454)
T3 sequence: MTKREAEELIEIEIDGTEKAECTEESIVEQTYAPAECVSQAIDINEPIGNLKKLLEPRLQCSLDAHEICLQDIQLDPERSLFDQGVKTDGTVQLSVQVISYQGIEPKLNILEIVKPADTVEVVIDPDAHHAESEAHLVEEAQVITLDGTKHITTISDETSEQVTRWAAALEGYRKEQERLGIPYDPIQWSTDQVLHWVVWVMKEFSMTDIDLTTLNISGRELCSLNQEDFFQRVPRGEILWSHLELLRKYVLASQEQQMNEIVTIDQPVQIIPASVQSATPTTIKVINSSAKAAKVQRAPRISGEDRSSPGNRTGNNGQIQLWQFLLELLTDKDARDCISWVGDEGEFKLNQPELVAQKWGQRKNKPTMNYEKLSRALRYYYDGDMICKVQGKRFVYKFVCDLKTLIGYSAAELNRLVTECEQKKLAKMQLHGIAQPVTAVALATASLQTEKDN
Method in brief: as §1

ERG = target: T4, ERG (Homo sapiens, UniProt P11308 1-479)
T4 sequence: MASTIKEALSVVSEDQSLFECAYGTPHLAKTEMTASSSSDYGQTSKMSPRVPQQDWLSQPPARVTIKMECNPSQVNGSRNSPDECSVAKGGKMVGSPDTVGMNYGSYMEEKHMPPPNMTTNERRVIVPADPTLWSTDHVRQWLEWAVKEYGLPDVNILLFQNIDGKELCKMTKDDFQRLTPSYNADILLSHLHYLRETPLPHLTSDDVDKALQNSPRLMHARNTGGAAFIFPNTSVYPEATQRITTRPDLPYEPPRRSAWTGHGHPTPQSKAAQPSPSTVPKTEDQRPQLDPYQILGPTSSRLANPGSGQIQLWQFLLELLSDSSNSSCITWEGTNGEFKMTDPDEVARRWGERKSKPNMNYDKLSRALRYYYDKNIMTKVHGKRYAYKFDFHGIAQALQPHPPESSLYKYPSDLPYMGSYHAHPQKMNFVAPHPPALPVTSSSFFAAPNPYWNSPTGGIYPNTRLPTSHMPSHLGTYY
Method in brief: as §1

ELK3 = target: T5, ELK3 (Homo sapiens, UniProt P41970 1-407)
T5 sequence: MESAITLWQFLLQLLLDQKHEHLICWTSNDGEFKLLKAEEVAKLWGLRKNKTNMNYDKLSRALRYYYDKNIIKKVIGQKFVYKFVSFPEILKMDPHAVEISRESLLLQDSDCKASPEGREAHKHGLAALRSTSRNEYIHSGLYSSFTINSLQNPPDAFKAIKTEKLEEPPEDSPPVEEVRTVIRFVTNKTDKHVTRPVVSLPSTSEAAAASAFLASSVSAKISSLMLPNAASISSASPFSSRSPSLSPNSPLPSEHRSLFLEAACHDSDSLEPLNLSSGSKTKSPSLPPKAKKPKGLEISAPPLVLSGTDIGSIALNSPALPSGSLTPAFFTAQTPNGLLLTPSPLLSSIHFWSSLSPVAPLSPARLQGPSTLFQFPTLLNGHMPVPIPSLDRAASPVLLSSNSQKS
Method in brief: as §1

FEV = target: T6, FEV (Homo sapiens, UniProt Q99581 1-238)
T6 sequence: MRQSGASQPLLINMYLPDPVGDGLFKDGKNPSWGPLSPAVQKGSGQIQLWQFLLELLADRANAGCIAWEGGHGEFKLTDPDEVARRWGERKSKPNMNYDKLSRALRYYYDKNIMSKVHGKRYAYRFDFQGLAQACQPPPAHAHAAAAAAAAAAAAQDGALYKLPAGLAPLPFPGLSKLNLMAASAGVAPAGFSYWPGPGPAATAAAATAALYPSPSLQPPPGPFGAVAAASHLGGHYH
Method in brief: as §1

ETV3L = target: T7, ETV3L (Homo sapiens, UniProt Q6ZN32 1-361)
T7 sequence: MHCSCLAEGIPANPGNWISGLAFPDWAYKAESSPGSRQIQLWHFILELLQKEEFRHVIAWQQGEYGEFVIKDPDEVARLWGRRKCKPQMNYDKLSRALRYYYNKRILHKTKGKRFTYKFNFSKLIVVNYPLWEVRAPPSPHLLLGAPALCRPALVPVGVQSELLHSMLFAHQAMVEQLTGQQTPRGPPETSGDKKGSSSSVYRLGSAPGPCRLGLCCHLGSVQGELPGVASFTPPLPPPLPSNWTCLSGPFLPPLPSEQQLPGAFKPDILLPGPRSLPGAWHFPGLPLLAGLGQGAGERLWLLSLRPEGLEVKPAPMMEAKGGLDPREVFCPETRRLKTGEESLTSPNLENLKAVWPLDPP
Method in brief: as §1

ETS2 = target: T8, ETS2 (Homo sapiens, UniProt P15036 1-469)
T8 sequence: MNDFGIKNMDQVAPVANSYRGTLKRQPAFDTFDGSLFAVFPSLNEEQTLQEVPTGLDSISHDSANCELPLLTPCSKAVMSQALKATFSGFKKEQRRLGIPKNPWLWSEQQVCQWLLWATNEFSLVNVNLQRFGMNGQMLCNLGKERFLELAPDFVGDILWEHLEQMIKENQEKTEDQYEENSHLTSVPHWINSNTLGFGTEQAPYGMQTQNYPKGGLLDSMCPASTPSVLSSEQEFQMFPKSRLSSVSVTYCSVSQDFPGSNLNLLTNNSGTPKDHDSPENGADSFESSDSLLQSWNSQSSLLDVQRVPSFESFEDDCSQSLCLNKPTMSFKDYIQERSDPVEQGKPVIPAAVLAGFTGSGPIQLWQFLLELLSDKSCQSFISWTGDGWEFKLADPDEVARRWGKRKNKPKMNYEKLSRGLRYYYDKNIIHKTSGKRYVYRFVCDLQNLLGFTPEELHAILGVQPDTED
Method in brief: as §1

SPDEF = target: T9, SPDEF (Homo sapiens, UniProt O95238 1-335)
T9 sequence: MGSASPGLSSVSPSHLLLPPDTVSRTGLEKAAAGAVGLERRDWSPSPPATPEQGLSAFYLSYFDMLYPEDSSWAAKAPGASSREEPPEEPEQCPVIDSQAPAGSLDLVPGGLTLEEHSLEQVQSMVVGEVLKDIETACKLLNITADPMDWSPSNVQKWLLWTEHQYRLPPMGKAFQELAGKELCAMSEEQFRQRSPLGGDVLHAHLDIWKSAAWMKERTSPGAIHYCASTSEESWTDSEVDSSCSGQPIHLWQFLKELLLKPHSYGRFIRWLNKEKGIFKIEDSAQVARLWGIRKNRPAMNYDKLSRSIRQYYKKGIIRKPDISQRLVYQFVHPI
Method in brief: as §1

ETV7 = target: T10, ETV7 (Homo sapiens, UniProt Q9Y603 1-341)
T10 sequence: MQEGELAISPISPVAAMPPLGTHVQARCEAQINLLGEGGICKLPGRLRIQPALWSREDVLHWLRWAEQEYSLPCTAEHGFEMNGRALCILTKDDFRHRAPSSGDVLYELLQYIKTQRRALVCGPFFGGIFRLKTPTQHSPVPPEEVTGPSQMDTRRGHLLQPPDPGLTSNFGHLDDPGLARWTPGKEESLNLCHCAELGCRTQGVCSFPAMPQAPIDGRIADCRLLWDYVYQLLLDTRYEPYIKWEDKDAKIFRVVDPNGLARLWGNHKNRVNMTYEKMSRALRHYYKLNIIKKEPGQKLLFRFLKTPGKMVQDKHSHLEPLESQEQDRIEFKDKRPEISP
Method in brief: as §1

ETV3 = target: T11, ETV3 (Homo sapiens, UniProt P41162-2 1-143)
T11 sequence: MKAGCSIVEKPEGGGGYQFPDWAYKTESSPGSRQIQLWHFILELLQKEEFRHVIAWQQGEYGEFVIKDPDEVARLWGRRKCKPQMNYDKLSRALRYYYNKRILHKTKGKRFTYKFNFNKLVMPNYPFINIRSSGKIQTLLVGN
Method in brief: as §1

ETV6 = ETV6 (Homo sapiens, UniProt P41212 1-452)
Method in brief: as §1

EHF = target: T12, EHF (Homo sapiens, UniProt Q9NZC4 1-300)
T12 sequence: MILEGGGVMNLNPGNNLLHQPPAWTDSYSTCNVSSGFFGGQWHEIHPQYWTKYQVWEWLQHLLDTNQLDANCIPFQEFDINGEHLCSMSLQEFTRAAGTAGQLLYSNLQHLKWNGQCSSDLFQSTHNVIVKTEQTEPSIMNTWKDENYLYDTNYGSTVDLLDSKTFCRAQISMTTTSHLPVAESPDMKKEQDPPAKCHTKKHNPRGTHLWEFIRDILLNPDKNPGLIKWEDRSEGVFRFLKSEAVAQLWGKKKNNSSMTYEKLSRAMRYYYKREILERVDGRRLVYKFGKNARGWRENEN
Method in brief: as §1

ERF = target: T13, ERF (Homo sapiens, UniProt P50548 1-548)
T13 sequence: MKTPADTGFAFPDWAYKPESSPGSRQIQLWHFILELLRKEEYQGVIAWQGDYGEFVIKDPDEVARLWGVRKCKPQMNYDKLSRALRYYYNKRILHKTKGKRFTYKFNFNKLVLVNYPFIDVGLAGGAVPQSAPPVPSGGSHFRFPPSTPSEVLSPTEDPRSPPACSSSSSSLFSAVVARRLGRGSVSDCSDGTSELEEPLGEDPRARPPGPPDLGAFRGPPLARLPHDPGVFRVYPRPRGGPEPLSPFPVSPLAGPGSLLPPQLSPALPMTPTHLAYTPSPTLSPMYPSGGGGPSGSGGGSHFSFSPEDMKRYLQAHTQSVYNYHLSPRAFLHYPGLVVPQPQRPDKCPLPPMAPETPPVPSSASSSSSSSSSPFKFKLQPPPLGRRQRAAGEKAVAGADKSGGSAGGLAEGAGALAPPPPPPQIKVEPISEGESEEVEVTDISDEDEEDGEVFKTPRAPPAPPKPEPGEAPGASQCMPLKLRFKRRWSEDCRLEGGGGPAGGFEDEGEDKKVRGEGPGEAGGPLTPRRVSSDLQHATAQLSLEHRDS
Method in brief: as §1

Sequence of ETV6 (P41212 whole entry): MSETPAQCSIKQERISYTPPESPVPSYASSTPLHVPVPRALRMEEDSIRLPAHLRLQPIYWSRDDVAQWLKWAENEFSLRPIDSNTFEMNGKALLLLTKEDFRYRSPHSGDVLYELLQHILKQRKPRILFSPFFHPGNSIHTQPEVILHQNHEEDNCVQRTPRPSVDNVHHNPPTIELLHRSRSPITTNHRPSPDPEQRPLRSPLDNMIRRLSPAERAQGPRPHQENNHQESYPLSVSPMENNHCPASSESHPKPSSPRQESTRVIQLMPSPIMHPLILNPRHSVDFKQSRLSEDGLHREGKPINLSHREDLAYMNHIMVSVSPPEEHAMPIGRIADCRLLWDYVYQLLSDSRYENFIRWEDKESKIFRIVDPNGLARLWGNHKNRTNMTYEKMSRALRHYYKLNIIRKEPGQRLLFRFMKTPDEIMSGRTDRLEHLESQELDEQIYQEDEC

## CCGGTG
FLI1
  binding signal: 1.04 fold enrichment (6-mer frequency, TF over GST control)
ELK1
  binding signal: 1.09 fold enrichment (6-mer frequency, TF over GST control)
GABPA
  binding signal: 1.08 fold enrichment (6-mer frequency, TF over GST control)
ERG
  binding signal: 1.19 fold enrichment (6-mer frequency, TF over GST control)
ELK3
  binding signal: 1.08 fold enrichment (6-mer frequency, TF over GST control)
FEV
  binding signal: 1.35 fold enrichment (6-mer frequency, TF over GST control)
ETV3L
  binding signal: 1.01 fold enrichment (6-mer frequency, TF over GST control)
ETS2
  binding signal: 1.02 fold enrichment (6-mer frequency, TF over GST control)
SPDEF
  binding signal: 1.13 fold enrichment (6-mer frequency, TF over GST control)
ETV7
  binding signal: 1.04 fold enrichment (6-mer frequency, TF over GST control)
ETV3
  binding signal: 1.08 fold enrichment (6-mer frequency, TF over GST control)
ETV6
  binding signal: 1.02 fold enrichment (6-mer frequency, TF over GST control)

## CATTGG
FLI1
  binding signal: 1.05 fold enrichment (6-mer frequency, TF over GST control)
GABPA
  binding signal: 1 fold enrichment (6-mer frequency, TF over GST control)
EHF
  binding signal: 1 fold enrichment (6-mer frequency, TF over GST control)
ERF
  binding signal: 1.05 fold enrichment (6-mer frequency, TF over GST control)
